PLK1 PBD block: qHTS for Inhibitors of PLK1-PDB (polo-like kinase 1 - polo-box domain): Primary Screen; AID 720504, 2013; Potency, µM, most hits filed as inhibitors; 2.8% of 360,000 active; Plk1 PBD binding of FITC phosphopeptide, fluorescence polarization; Serine/threonine-protein kinase PLK1 (Homo sapiens), P53350; further: series mostly up to about 57 µM; nearly all actives have a fitted effect of over 65% in size
HP1b binding inh: HTS for Inhibitors of HP1-beta Chromodomain Interactions with Methylated Histone Tails. Chromobox protein homolog 1 (Homo sapiens), P83916. AlphaScreen HP1-beta / biotin-H3K9me3 peptide binding. Potency, µM (series often up to 114 µM), most hits filed as inhibitors. 0.56% of 390,000 active; further: nearly all actives have a fitted effect of over 70% in size
Target sequence (P83916 whole entry, looked up): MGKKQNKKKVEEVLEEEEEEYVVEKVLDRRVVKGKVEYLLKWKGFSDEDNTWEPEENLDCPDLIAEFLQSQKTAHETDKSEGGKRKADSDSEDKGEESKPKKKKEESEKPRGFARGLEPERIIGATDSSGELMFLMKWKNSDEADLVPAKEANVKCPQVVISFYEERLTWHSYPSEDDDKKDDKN
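AlphaScreen: HP1-beta (50 nM) preformed 30 min with biotin-H3(1-18)K9me3 peptide (50 nM) in PBS pH 7.4, 0.01% Tween-20. Compound added for 30 min at RT, then streptavidin donor/nickel chelate acceptor beads (10 ug/mL) for 30 min.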
G9a block: qHTS Assay for Inhibitors of Histone Lysine Methyltransferase G9a. Histone-lysine N-methyltransferase EHMT2 (Homo sapiens), Q96KQ7. G9a H3K9 monomethylation, AlphaScreen, 2 h. Potency, µM (doses to about 102 µM), most hits filed as inhibitors. 8.8% of 350,000 active. AID 504332, 2011; further: nearly all actives have a fitted effect of over 75% in size
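Step 1: enzyme (final 20 nM) with compound, 15 min RT. Step 2: substrate peptide 500 nM and SAM 20 uM, 2 h RT. Step 3: anti-H3K9me1 antibody and AlphaScreen beads, 10 min, then plate read.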
BAZ2B inh: qHTS Assay for Inhibitors of BAZ2B | AlphaScreen BAZ2B-H3K14Ac peptide displacement | Bromodomain adjacent to zinc finger domain protein 2B (Homo sapiens), Q9UIF8 | 4.4% of 360,000 active | Potency, µM (doses to about 114 µM), actives largely listed as inhibitors; further: nearly all actives have a fitted effect of over 60% in size
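BAZ2B (50 nM) with biotin-H3(5-23)K14Ac peptide (50 nM) in PBS pH 7.4, 0.01% Tween-20, preformed 30 min, then compound 30 min at room temperature; top concentration 110uM. AlphaScreen streptavidin donor/nickel chelate acceptor beads (10 ug/mL final), 20 min dark, signal read.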
PI5P4Ka inh: qHTS for Inhibitors of phosphatidylinositol 5-phosphate 4-kinase (PI5P4K); Phosphatidylinositol 5-phosphate 4-kinase type-2 alpha (Homo sapiens), P48426; PI5P4Kalpha enzyme, ADP-Glo luminescence, 60 min; active compounds read low; max response, %; 1.2% of 330,000 active; active means max response of -50% or lower; inconclusive means between -30% and -50%; inactive means -30% or higher; further: value at the top dose of about 77 µM
Target sequence (P48426 whole entry, looked up): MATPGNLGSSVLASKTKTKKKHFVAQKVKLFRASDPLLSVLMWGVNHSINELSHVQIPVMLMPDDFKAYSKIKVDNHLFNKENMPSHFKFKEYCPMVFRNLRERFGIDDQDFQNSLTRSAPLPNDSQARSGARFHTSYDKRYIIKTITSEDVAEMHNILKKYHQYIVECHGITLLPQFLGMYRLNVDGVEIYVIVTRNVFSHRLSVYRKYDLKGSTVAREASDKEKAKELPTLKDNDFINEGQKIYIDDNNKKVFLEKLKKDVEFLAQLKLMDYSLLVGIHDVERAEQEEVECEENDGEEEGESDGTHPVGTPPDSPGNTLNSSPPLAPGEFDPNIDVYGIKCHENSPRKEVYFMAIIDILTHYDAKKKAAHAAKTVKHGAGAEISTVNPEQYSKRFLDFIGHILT
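Luminescence from ADP-Glo served as readout of PI5P4Kalpha activity in a qHTS format. Reaction: enzyme, substrate, compound, ATP at 5 microM final, 60 min at RT.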
JMJD2A Tudor inh: qHTS Assay for Inhibitors of JMJD2A-Tudor Domain; Potency, µM (doses to about 114 µM), most hits filed as inhibitors; AlphaScreen JMJD2A-Tudor / H3K4me3 peptide binding; Lysine-specific demethylase 4A (Homo sapiens), O75164; AID 504339, 2011; 4.4% of 390,000 active; further: nearly all actives have a fitted effect of over 50% in size
A number is an active result; - = inactive; ? = inconclusive; . = no result shown; ! = repeats disagree; [ ] = remark or other dose. Only some compounds are listed: those with a hit (about 12% of all), similar ones and a draw of the others. Unless noted, the call rests on the fitted dose curve; in most records, active means well fitted curve in the direction sought with a large enough effect; inconclusive means small, poorly fitted or top-dose-only effect, or another doubt; inactive means no such curve, though single readings can be large; an effect the other way counts as inactive or inconclusive.

SMILES | PLK1 PBD block | HP1b binding inh | G9a block | BAZ2B inh | PI5P4Ka inh | JMJD2A Tudor inh
O=C(CSCCO)Nc1cccc2ccccc12 | - | - | 50µM | - | - | -
CCCSC1=NC2(CCN(C(=O)NC3CCCCC3)CC2)N=C1c1ccc(Cl)cc1 | . | - | - | - | . | -
O=C(Nc1ccc(NC(=O)c2cc([N+](=O)[O-])ccc2N2CCOCC2)cc1)c1cccs1 | - | - | 28.2µM | - | - | -
COc1ccc(NC(=O)CSc2nnc(-c3ccccn3)n2N)cc1Cl | - | - | - | ? | . | -
Cc1[nH]c2ccccc2c1C(C#N)(C#N)C1C(=O)c2ccccc2C1=O | ? | 11.2µM | -[12.7 µM] | 7.94µM | - | 12.6µM
N#Cc1ccc(NC(=O)C2Cc3ccccc3CN2S(=O)(=O)c2ccc(F)cc2)cc1 (configuration not stated) | . | - | - | - | . | -
C/C(=C\c1ccccc1)C(=O)N1CCN(Cc2ccc3c(c2)OCO3)CC1 | - | - | - | - | - | -
O=C(COC(=O)c1ccc(O)cc1)Nc1cc(S(=O)(=O)N2CCCCCC2)ccc1Cl | - | . | . | . | - | .
Cc1c(C(=O)N2CCN(c3ccccc3)CC2)oc2c1C(=O)CC(C)(C)C2 | - | - | - | - | - | -
COC1(OC)N=C(N)C2(C#N)C(c3ccc4c(c3)OCO4)C12C#N (configuration not stated) | - | - | 50.1µM | ? | - | -
COc1ccc(C(=O)N2CCC3(CC2)CN(c2ccccn2)C3)cc1 | . | . | -[12.7 µM] | . | . | .
CC(C)CN(C(=O)COC(=O)CN1C(=O)c2ccccc2C1=O)c1c(N)n(Cc2ccccc2)c(=O)[nH]c1=O | - | - | ? | - | - | -
O=C(c1csnn1)N1CCC2(CCCN(C(c3ccccc3)c3ccccc3)C2)CC1 | . | . | -[12.7 µM] | . | . | .
Cc1ccc(S(=O)(=O)Nc2cccc3cccnc23)cc1 | - | - | - | - | - | -
O=C(NC(=S)N1CCOCC1)C12CCC3CC(CC(C3)C1)C2 | 30µM | - | - | - | - | -
CNC(=S)N(Cc1ccc(OC)cc1)C1CC(=O)N(c2ccc(C(=O)OC)cc2)C1=O (configuration not stated) | . | . | 40µM | - | . | .
COc1ccc(C2=NOC3(CC(=O)N(c4ccc(F)cc4)C3=O)C2)cc1 (configuration not stated) | - | - | 50µM | - | - | -
Oc1cccc(NC(=S)Nc2ccc(SC(F)F)cc2)c1 | - | - | - | - | - | -
Cc1ccc(S(=O)(=O)Nc2c(C)cc([N+](=O)[O-])cc2C)cc1 | - | - | . | . | - | -
N[C@](CC1c2ccccc2Oc2ccccc21)(C(=O)O)[C@H]1C[C@@H]1C(=O)O | . | . | - | . | . | .
COc1ccccc1NC(=S)NNC(=O)c1c(Cl)c(C)nn1C | - | - | 25µM | - | - | -
O=C(Nc1cc(S(=O)(=O)N2CCOCC2)ccc1O)c1ccc2c(c1)S(=O)(=O)c1ccccc1C2=O | 11µM | ? | 4.5µM | ? | - | ?
COc1ccccc1-n1nnnc1SCC(=O)Nc1oc(C)c2c(C)n[nH]c(=O)c12 | - | - | 11µM | - | - | -
FC(F)(F)c1ccccc1Nc1nccs1 | - | - | ? | - | - | 50.1µM
O=C1CCCN1CCC1CCN(C2CC(=O)N(c3ccc(F)cc3)C2=O)CC1 (configuration not stated) | - | - | 14µM | - | . | -
SMILES | PLK1 PBD block | HP1b binding inh | G9a block | BAZ2B inh | PI5P4Ka inh | JMJD2A Tudor inh
N/C(=N/OC(=O)c1cccc([N+](=O)[O-])c1)c1cccc([N+](=O)[O-])c1 | - | - | ? | - | - | -
CCOc1cccc(C(=O)Nc2nnc(-c3ccco3)s2)c1 | - | - | 56.2µM | ? | - | -
Cc1ccc(N2CCN(c3nc4c(S(=O)(=O)c5ccc(C)c(C)c5)nnn4c4ccccc34)CC2)c(C)c1 | . | - | - | - | . | -
CCOc1ccc(-n2c(SCC(N)=O)nc3c(oc4ccccc43)c2=O)cc1 | . | - | - | - | . | -
CC(C)C[C@@H](CN)NC(=O)c1nc[nH]c1C(=O)N[C@@H](C)C(=O)CNC[C@H](C)NC(=O)c1nc[nH]c1C(=O)N[C@@H](C)C(=O)O | ? | - | . | . | ? | 50µM
CCOC(=O)C1CCCN(C2CC(=O)N(c3cccc(C(F)(F)F)c3)C2=O)C1 (configuration not stated) | - | - | ? | - | - | 56.2µM
O=c1c2cn(Cc3ccccc3)c3ccccc3c-2nn1Cc1ccc(F)cc1Cl | - | - | - | - | - | -
Cc1ccccc1-c1noc(-c2nnn(-c3ccccc3C)c2N)n1 | . | - | - | - | . | -
CO[C@H]1C=CO[C@]2(C)Oc3c(C)c(O)c4c(O)c(c5c(c4c3C2=O)NC2(CCN(CC(C)C)CC2)N=5)=NC(=O)C(C)=CC=C[C@@H](C)[C@@H](O)[C@@H](C)[C@@H](O)[C@@H](C)[C@@H](OC(C)=O)[C@@H]1C | . | . | -[21.5 µM] | . | . | .
CC1(C(=O)NS(=O)(=O)c2cccc(C#N)c2)CCN1C(=O)CCc1ccccc1 (configuration not stated) | - | . | . | . | - | .
CN1CCC(N(C)C(=S)NC(=O)c2cc(-c3cccc(Br)c3)nc3ccccc23)CC1 | 21µM | - | ? | ? | ? | 13µM
Cn1c(-c2ccc(C(C)(C)C)cc2)n[nH]c1=S | - | - | 2µM | - | - | 22µM
C#CCN1C(=O)S/C(=C\c2ccc(-c3ccc(Cl)c(C(=O)O)c3)o2)C1=O | - | - | 45µM | - | ? | -
Cc1ccc(C)c(Cn2c(=O)n(-c3ccc(Cl)cc3)c(=O)c3c(C)c(C)sc32)c1 | . | - | - | - | . | -
COc1ccc(OC)c(N=Nc2c(O)c3ccccc3[nH]c2=O)c1 | - | ? | . | . | - | ?
COc1ccc(N2CCN(C(=O)c3cccc(NS(=O)(=O)c4cccc(F)c4)c3)CC2)cc1 | - | - | . | 39.8µM | - | -
CCOc1cc(C(N)=O)cc(Br)c1OCC | - | - | - | - | . | -
Cc1ccc(CN2CCN(/N=C\C=C\c3ccccc3)CC2)cc1 | - | ? | 35µM | 28µM | - | 40µM
Cc1cc(CN(C)C(=O)CC2C(=O)NCCN2Cc2ccc(-c3ccccc3)cc2)on1 (configuration not stated) | - | - | 40µM | ? | - | -
CNC(=O)c1[nH]cnc1C(=O)Nc1ccc(OC)cc1 | - | - | . | 79µM | - | -
C/C(=N\NC(=S)Nc1ccccc1)C1Cc2ccccc2C(=O)O1 (configuration not stated) | - | - | . | ? | - | -
O=C(CCN1CCCCC1)Nn1c(=S)[nH]c2ccccc2c1=O | - | - | ? | ? | - | 0.71µM

Assay outcomes from PubChem BioAssay.
